# Legend:
# [1] = target: T1, ETS1 (UniProt P14921); assay: ETS1 binding intensity (PBM fluorescence), ETS1 alone (arbitrary fluorescence units); higher = stronger binding; conditions: ETS1 concentration 1 nM; RUNX1 concentration 0 nM
# T1 sequence: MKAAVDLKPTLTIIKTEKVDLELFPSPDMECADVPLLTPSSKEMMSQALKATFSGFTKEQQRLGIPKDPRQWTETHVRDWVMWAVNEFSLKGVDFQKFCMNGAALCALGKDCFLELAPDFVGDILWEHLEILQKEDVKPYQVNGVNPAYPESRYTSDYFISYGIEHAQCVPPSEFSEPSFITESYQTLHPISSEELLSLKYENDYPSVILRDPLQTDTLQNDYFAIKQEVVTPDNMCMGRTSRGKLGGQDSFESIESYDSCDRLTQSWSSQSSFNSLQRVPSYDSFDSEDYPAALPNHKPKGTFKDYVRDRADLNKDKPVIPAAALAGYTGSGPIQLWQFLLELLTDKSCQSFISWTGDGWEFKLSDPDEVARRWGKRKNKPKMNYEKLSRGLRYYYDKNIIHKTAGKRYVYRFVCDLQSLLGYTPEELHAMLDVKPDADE
# [2] = target: T1, ETS1; assay: ETS1 binding intensity (PBM fluorescence) in presence of RUNX1, normalised to ETS1-only experiment (arbitrary fluorescence units); higher = stronger binding; conditions: ETS1 concentration 1 nM; RUNX1 concentration 25 nM
Sequence,ETS1 binding intensity [1],ETS1 binding intensity [2]
CTCCCACGCTCCCCTTCCGGCCCCGCAGCGCTGTGA,804,746
CGGCGCTCGCGGAAGTGCCGCGGTGCCTGCTCTGCA,796,759
TAACGCGAGAACTTCCTGCGGGCCACGCCCTCTTTC,571,462
GCCTGCGCTCTTTCCGGTAGCCACAGCCTCGTCTAA,1290,1220
GGTCCAGGAAGACGTCAAGGGCTTGGTTTTGTAAAC,505,448
GGTTGCCCCCTTCCTCTCTGTGGCACACACAGACCT,474,345
CCGCCCACTTCCGTGTGGCCGCCGATTGGTTTTGCC,491,516
GTCCCCCTTCCGGCTGCAGGTTGAGGTTTGGAACCT,511,560
GCGCGGCTCAGGAAGCGACGCGGTTCAGGGAGCGAA,707,577
AGCGCTTCCCCTTCCGCTGCCGCAGCCGCCGCCTCC,498,466
TGAATCATCCTGAGTTACCCGTTCTGTAACCGCCCC,490,517
AGGAGAGGATGTTGCTTGAAGGTGTGGTCTCCTCCA,549,462
TAGCAGGAAGCCGATTCGCCCTATATGCAACCACTT,549,570
AGTACAAAGGGGAAATGTCTCTTGGTGGTTGATAAG,628,564
AGCCAGGAAATCCGCACCTACACAGCCCAACCACAG,582,435
ATACATACAGGATGACATTTGTCCTGTGGGCACCAG,495,515
CCTCCTCTTCCTCCCCACTCTGCACATGCGGCTGGG,520,344
GCTTAGGCTCTTTCCTGTGTGGTGAGCACTAACCTC,488,324
AGGTGGGAGGAAGTTCCTACCCCGGCGCGGTGTGCA,625,620
CATCTACTGAGGAAGTGTAAGCCACAATAAGAAGCC,641,869
ACAGCATTTCCTGGTGGCCAGATATCTGAGGTTTCA,426,539
GCTGCTGTAGTCGCTTCCTGCGGCCAGCCCGGGTTC,526,528
CTCAGAGCTGCGGAAACTACAACTCCCACAAGGCTG,738,633
CTGGCCAGCTCCCACGGATGTGGTAGGCAGGCAGCA,965,1430
CCAGAGCAGGATGTTCTGCTGTGGCTAGATAAGCCC,907,916

Sequence,ETS1 binding intensity [1],ETS1 binding intensity [2]
AACAGATCCTTCCTGGCCCCCACTAGCCACAGGTTT,490,421
CCTCTCAACAGCATTTCCTGGTGGTCAGATATCTGA,580,587
GACGGGATGTAGGTTTTCAGCCGTGGCCACAGGAGA,496,559
CGCCCTCCGGAAGAGAGGGCGGACCGCGGCCGCGCA,570,636
CAGTTCCAGGAAGCAGCCCCAAGCTTGTGGCCCTGA,526,305
CCGAGCCGGCCTCTTCCGCCGCAAGTCCCTCCCCAA,548,428
CTGGCAGGCCTCACTTCCTCACCACATGGCCCTCCC,543,640
CCGCCTCCGGAAGAATTCTCTGCGGGCATGTTGCTG,736,775
TAACCCGGAGCGGAAGGATCCCGCAGCGTGTGCGTA,681,797
GAAACCTCACTCTGAGGATGTGGGTTCTGCCTTCTT,522,1710
CTCCGGGAACAGCGGAAAAGGGACCGCATGAACCTC,900,1470
TGACGGCCAGGAAGCCTGAAGCCGCAGGGGCCGCCG,345,595
TGGCAGGATGCCGTTAAATATGTAACCACATGTCTC,500,1250
ATTGTAAATTTCCTTTAAACGTCCCCACCGCGCTCC,463,480
CGCCGTAGGAGGAAGCCGCGGCCGCAACGCTCCTGG,454,816
CATTCCCGAGAGACTTCCGCGCCGCAGTTTCCCTGC,523,380
AGACCCGGACCGGAACCTTGGCGCGGTGACGCTAGT,1050,975
ATTACATCCGGGCTCCGCGACACGCCCGAACCACAA,549,427
ATGTGCGTGTGCACAGGAAAACCACTGCCAGTATTT,756,789
GACCCATTTCCTGGCTCAGGAGCCCACAGCCCTGGG,464,404
TGAAGTTCAGGGGGAAGTGGTTAGAGTCCCTGCGAG,494,674
TCTGGGCTGACTTCCTGGCTTCGTCCCACAACTTCA,668,617
TTGAAAAGGAAGTTCATTTGTACTGAGGTGGTTTTA,602,698
CGGGCCCGACGGAAACCATGTTTGTGGCTCGCAGCA,744,699
